Data as given in the supplement of paper PMC11001985.

The targets below were run with C#CCNC(=O)CCSSCCC(=O)NCCc1ccc(C=O)c(C=O)c1 (assay: lysine labeling ratio R10:1 (500 µM / 50 µM probe), SILAC-ABPP in living cells; higher = lower intrinsic lysine reactivity toward the probe, active = 2 or less). Conditions: HeLa; probe concentrations 500 vs 50 µM.
Method in brief: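 R, given per lysine, is the filtered median high-probe/low-probe MS1 peptide ratio, with the median then taken across forward and reverse replicates. Cells were living SILAC light and heavy HeLa cells in PBS at room temperature, labelled with 50 µM or 500 µM of an alkyne-tagged, disulfide-linked lysine probe. The ceiling applied is 20.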

Sequence of UniProt P36941 (P36941 whole entry): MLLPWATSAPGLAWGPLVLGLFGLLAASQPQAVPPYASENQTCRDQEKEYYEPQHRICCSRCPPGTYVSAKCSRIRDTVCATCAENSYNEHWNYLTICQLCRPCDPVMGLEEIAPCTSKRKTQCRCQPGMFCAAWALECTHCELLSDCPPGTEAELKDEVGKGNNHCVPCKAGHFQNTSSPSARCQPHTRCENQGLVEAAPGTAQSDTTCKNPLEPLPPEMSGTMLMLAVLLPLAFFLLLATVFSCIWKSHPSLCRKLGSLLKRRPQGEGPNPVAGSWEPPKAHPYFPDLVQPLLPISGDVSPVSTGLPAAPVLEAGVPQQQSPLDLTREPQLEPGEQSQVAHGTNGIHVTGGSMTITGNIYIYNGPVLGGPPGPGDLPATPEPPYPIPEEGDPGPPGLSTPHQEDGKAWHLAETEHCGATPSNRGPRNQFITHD
Sequence of UniProt Q9Y490 (Q9Y490 whole entry): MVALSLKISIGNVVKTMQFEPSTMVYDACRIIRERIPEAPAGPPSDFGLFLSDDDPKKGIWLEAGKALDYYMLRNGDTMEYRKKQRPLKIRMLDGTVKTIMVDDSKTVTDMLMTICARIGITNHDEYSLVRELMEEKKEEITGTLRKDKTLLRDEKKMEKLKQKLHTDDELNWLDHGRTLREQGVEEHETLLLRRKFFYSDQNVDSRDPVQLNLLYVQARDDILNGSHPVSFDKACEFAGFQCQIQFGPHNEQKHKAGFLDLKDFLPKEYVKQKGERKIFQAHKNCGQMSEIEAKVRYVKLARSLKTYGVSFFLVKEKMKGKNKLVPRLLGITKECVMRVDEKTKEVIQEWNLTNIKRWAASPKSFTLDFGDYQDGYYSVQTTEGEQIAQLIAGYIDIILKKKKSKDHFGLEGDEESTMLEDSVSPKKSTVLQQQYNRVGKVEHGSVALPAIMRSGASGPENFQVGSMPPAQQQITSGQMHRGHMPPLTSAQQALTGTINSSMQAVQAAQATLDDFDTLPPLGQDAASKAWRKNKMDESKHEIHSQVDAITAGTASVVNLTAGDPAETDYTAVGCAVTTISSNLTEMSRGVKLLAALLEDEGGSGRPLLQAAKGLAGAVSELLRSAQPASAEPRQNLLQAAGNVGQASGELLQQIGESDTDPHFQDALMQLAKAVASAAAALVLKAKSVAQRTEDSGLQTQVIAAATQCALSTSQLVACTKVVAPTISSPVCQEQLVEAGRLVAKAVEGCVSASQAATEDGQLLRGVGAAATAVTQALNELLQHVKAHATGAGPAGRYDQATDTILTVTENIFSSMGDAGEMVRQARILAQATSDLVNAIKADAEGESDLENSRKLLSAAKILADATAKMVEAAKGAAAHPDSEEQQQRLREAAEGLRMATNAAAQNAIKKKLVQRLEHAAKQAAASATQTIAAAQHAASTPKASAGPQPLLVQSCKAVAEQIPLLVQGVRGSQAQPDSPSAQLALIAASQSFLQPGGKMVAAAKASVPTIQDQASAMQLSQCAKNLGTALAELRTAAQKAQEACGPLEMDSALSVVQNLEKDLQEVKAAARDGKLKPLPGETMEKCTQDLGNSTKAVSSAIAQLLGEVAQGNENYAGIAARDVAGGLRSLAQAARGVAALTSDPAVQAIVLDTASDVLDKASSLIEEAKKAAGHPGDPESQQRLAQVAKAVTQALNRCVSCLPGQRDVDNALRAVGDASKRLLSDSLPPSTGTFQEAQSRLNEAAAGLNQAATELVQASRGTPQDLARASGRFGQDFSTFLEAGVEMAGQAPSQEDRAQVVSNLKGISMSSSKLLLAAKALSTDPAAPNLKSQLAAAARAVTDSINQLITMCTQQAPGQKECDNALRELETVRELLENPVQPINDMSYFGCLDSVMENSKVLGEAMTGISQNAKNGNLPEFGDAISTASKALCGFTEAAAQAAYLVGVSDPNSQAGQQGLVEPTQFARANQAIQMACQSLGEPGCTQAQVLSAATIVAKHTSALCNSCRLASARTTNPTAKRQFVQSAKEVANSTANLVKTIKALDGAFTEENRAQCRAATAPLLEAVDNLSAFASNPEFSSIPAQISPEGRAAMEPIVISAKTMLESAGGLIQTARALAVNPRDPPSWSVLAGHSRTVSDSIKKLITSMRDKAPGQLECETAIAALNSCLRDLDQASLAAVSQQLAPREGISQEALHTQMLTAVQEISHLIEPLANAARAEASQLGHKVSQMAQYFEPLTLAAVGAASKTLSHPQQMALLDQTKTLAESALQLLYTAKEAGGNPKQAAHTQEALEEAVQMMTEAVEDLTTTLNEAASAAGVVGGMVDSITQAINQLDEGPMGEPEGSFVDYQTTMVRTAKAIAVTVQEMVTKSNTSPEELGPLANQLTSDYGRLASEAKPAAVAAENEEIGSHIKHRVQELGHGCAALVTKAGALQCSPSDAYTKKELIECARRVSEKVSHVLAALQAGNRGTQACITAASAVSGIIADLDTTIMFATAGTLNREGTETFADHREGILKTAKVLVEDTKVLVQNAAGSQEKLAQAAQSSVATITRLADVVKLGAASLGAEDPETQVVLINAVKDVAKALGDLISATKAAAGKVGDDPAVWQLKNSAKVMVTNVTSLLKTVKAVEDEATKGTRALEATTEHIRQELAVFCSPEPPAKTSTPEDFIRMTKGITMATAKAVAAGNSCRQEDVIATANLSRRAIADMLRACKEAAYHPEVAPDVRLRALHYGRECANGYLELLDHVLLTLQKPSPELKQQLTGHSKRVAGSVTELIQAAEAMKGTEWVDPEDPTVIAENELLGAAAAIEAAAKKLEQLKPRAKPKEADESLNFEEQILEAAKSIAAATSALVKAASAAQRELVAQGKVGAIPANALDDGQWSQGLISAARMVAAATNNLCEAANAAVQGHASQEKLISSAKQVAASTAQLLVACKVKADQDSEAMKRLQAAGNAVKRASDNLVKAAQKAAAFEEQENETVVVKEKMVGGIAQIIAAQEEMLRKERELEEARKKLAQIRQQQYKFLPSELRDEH
Sequence of UniProt P46940 (P46940 whole entry): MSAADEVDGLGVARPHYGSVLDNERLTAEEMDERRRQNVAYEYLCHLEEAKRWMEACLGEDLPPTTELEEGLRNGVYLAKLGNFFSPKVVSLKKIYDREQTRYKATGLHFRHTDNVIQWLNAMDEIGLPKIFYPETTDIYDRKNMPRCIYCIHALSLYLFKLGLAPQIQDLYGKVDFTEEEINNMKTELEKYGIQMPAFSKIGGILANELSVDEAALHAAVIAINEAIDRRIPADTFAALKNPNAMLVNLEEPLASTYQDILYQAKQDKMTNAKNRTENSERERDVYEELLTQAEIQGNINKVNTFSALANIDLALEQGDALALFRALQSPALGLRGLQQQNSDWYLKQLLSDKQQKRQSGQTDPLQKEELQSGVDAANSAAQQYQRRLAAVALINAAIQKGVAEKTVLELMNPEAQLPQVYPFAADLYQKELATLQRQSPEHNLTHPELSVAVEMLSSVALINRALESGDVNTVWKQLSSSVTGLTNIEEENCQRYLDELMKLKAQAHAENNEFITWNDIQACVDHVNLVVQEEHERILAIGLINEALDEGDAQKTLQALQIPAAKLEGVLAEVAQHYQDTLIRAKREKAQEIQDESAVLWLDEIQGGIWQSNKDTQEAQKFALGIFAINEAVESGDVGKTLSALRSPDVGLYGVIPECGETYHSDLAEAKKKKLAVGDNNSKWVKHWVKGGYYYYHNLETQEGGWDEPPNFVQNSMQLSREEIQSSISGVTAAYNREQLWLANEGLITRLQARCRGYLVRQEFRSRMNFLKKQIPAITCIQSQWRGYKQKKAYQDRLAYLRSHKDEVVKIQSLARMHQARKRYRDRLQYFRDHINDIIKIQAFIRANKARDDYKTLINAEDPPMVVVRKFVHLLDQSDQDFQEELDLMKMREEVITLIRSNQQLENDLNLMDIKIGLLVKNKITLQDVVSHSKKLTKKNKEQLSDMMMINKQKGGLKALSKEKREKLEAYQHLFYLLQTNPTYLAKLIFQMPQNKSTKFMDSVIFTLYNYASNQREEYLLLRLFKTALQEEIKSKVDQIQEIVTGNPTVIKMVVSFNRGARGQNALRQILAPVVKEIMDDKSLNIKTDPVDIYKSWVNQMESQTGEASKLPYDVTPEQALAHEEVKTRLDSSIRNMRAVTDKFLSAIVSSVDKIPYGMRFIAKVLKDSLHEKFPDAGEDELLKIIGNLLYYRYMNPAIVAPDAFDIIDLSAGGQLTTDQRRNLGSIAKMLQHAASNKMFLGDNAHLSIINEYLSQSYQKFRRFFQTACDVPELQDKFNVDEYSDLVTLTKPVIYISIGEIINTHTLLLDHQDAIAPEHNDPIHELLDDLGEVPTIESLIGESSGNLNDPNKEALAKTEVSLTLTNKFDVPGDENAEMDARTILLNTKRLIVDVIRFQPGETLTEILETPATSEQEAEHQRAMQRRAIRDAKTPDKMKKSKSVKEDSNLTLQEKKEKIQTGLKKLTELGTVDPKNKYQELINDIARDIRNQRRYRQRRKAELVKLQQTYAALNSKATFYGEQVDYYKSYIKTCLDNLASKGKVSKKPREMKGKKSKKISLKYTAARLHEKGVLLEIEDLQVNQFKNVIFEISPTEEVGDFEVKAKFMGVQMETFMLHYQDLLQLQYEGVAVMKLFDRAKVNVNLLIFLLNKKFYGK
Sequence of UniProt P07195 (P07195 whole entry, looked up): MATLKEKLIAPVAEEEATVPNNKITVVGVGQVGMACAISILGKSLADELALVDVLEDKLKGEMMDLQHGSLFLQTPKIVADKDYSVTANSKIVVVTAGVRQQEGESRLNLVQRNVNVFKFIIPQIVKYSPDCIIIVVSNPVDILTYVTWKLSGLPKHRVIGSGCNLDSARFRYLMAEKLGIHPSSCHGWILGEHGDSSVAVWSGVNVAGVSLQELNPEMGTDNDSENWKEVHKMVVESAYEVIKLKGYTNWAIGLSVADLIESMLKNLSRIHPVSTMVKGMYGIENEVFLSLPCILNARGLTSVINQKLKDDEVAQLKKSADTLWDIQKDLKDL

Target	lysine labeling ratio R10:1
ITGB5 (lysine site: K72) (UniProt P18084)	2.3 (inactive)
ITGA5 (lysine site: K978) (UniProt P08648)	4.71 (inactive)
PTPRJ (lysine site: K281) (UniProt Q12913)	0.907 (active)
MET (lysine site: K725) (UniProt P08581)	0.656 (active)
MYH9 (lysine site: K1835) (UniProt P35579)	1.11 (active)
UniProt Q96TA1 (lysine site: K479)	2.71 (inactive)
EEF2 (lysine site: K439) (UniProt P13639)	1.76 (active)
TF (lysine site: K134) (UniProt P02787)	2.36 (inactive)
LDHB (lysine site: K156) (UniProt P07195)	6.77 (inactive)
FAT4 (lysine site: K2004) (UniProt Q6V0I7)	1.27 (active)
PTPRS (lysine site: K379) (UniProt Q13332)	2.21 (inactive)
SMOC1 (lysine site: K223) (UniProt Q9H4F8)	4.99 (inactive)
ROBO1 (lysine site: K232) (UniProt Q9Y6N7)	5.29 (inactive)
TLN1 (lysine site: K687) (UniProt Q9Y490)	3.61 (inactive)
CACNA2D1 (lysine site: K634) (UniProt P54289)	3.07 (inactive)
LTBR (lysine site: K48) (UniProt P36941)	4.97 (inactive)
IQGAP1 (lysine site: K104) (UniProt P46940)	2.32 (inactive)
